GalR3 antag = blocks the human galanin receptor 3. HEK293 GalR3-CNG cAMP membrane potential fluorescence; galR3 body fused to GalR1 C-terminus. inhibition, % at 3 µM. 0.44% of 360,000 active. AID 651719;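 active = inhibition above the screen-wide average plus 3 SD, cut at about 13% in these data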;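 also: forskolin and galanin both at EC90 stimulate the cells; cAMP rise reported by CNG channel membrane potential dye signal; 0% = forskolin plus galanin with DMSO and 100% = forskolin alone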
NCOA1 inh = inhibits human SRC1 coactivator | Q15788 | 0.12% of 360,000 active | inhibition, % at 3.6 µM | HEK293 GAL4-SRC1 luciferase reporter, luminescence;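 active = inhibition above the campaign mean plus 3 SD, with each screening campaign given its own cutoff, cut at about 60% in these data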;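 also: 0% = DMSO treated cells and 100% = gossypol at 36 µM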
Target sequence (Q15788 whole entry, looked up, the tested form may be a part): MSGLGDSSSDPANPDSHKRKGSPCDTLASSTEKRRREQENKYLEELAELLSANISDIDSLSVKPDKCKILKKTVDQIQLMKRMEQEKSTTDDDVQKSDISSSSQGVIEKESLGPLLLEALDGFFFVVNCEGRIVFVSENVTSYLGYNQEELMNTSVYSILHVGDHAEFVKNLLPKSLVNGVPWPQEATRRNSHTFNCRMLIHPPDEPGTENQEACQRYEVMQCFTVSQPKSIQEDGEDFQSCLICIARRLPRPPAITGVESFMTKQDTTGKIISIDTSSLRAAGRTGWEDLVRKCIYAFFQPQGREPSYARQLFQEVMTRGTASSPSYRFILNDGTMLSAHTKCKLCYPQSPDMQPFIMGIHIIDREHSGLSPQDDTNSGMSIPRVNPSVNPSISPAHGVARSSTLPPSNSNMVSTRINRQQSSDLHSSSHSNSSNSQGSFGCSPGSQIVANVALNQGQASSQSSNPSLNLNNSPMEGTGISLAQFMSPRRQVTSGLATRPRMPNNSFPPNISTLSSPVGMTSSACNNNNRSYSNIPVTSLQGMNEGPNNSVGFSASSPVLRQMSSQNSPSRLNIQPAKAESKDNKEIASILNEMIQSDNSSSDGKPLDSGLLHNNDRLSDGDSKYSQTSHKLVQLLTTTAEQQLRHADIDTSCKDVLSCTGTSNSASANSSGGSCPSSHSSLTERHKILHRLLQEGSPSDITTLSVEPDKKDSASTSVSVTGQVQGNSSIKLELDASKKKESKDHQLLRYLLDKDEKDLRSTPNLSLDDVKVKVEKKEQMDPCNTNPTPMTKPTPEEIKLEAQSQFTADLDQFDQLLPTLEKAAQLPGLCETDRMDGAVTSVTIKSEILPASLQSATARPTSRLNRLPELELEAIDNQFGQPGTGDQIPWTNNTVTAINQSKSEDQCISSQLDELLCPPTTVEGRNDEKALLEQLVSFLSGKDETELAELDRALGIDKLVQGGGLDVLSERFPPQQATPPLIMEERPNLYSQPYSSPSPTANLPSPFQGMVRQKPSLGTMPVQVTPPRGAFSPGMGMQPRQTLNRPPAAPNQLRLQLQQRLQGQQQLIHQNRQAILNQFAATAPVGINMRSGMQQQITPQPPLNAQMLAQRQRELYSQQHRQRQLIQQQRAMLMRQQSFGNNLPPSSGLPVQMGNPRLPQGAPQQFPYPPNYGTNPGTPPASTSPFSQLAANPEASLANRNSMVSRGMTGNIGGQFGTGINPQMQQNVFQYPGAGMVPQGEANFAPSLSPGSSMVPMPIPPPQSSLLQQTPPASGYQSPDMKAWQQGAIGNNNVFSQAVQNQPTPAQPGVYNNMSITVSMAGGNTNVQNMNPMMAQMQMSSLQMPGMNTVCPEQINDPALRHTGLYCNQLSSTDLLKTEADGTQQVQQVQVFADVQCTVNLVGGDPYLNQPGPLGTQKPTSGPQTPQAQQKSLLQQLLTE
LRH-1 inv ag = NR5A2 inverse agonism in reporter assay; O00482; HEK293T StAR-luciferase reporter, LRH-1 transfected, 24 h; inhibition, % at 3.6 µM; 0.13% of 360,000 active;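 active = inhibition above the mean inhibition of all tested compounds plus 3 SD, cut at about 73% in these data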;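 also: 0% = DMSO wells and 100% = reporter-only cells lacking LRH-1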
NR2F2 inh = blocks human COUP-TFII nuclear receptor. P24468. HEK293T NGFI-A luciferase reporter, luminescence. inhibition, % at 8.6 µM. 0.7% of 370,000 active;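 active = inhibition above a per-plate cutoff, mean inhibition of test wells between control levels plus 3 SD, cut at about 38% in these data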;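 also: cells cotransfected with COUP-TFII expression vector driving the NGFI-A reporter; 0% = median of COUP-TF2 test wells and 100% = reporter-only cells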
SRC3 inh = inhibitors of human steroid receptor coactivator 3 (SRC3). 0.17% of 360,000 active. AID 588352. Q9Y6Q9. HEK293 GAL4-SRC3 luciferase reporter, luminescence. inhibition, % at 3.6 µM;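 active = inhibition above a per-campaign cutoff, the mean of all compounds plus 3 SD, cut at about 60% in these data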;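 also: 0% = DMSO-treated cells and 100% = gossypol-treated cells at 36 µM; higher means less SRC3-driven luciferase light from the GAL4 reporter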
SRC2 inh = human SRC2 (NCOA2) inhibition. Q15596. HEK293 GAL4-SRC2 luciferase reporter, luminescence. inhibition, % at 9 µM. 0.17% of 370,000 active. AID 651957;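 active = inhibition above the mean inhibition of all tested compounds plus 3 SD, set per campaign, cut at about 52% in these data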;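 also: 0% = DMSO treated cells and 100% = cells given Gossypol at 36 µM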
Gal4-VP16 ctr = VP16 inhibition counter-screen for COUP-TFII; shares compounds with NR2F2 inh; HEK293 Gal4-VP16 luciferase reporter, luminescence; inhibition, % at 8.5 µM; 25% of 2,500 active; AID 687007; in the data active = inhibition above about 13%
NR2F2 inh conf = COUP-TFII (NR2F2) inhibition, confirmation assay. shares compounds with NR2F2 inh. HEK293 NGFI-A luciferase reporter, luminescence. inhibition, % at 8.5 µM. 45% of 2,500 active. AID 687008;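 active = mean inhibition over three repeats above a set limit taken from the earlier primary screen, cut at about 38% in these data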;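 also: 100% = cells given the luciferase reporter alone without the COUP-TF2 vector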
* marks the source's active call; other numbers are inactive results; . = not tested or not shown. This is a sample that favours compounds with a hit; in the whole collection about 1.1% have one here.

SMILES	GalR3 antag	NCOA1 inh	LRH-1 inv ag	NR2F2 inh	SRC3 inh	SRC2 inh	Gal4-VP16 ctr	NR2F2 inh conf
COc1ccc(Nc2ncnc3sccc23)cc1OC	-7	5	-12	-2	-1	-18	.	.
CCOC(=O)N1C(=O)C[C@](Sc2ccc(OC)cc2)(C(=O)N2CCCC2)[C@H]1c1ccc(OC)cc1	.	.	.	11	.	-20	.	.
Cc1nc2sc(C(=O)NCc3ccc4c(c3)OCO4)c(N)c2c(C)c1Cl	.	.	.	-12	.	-10	.	.
COc1ccc(-n2c(SCC(=O)N(CC(C)C)CC(C)C)nnc2-c2ccncc2)cc1	.	.	.	6	.	-2	.	.
Cc1ccc(-c2cc3c(N=O)c4ccccc4c-3n[nH]2)cc1	-3	69*	42	84*	73*	61*	37*	86*
COC(=O)c1cc(-c2cccs2)c(=O)n2c1CCC2	.	.	.	14	.	-46	.	.
CCc1ccc(-c2nnn(CCC(=O)OC)n2)cc1	-5	27	23	57*	26	76*	60*	50*
Nc1ccc(-c2nc3cc(N)ccc3o2)cc1	-8	-78	-108	-42	-66	-34	.	.
CCC(CC)NC(=O)O[C@H]1CC[C@@]23CCCN2C(=O)CCC[C@H]3[C@H]1C	.	.	.	17	.	.	.	.
CCn1cc([N+](=O)[O-])c(C(=O)N2N=C(c3ccc(O)c(OC)c3)CC2c2ccccc2O)n1 (stereo not drawn)	-1	-10	23	0	-10	6	.	.
CN1/C(=C/c2cccc[n+]2CCO)Sc2ccccc21	-1	7	-5	11	-5	-39	.	.
O=C(Nc1ccccc1C(=O)O)c1cc(S(=O)(=O)N2CCCCC2)c(Cl)cc1Cl	-11	-21	-3	40*	-2	1	-11	19
O=C(Nc1ccc(Cl)c(Cl)c1)c1cccc(S(=O)(=O)NCc2cccnc2)c1	5	25	29	53*	23	16	0	30
OC1(Cc2ccccc2)CCN(c2ncnc3sccc23)CC1	.	.	.	71*	.	.	-1	62*
O=C(Nc1cccc(C(F)(F)F)c1)OCCCN1CCC2(CCC(c3ccccc3)CC2)C1=O (stereo not drawn)	.	.	.	7	.	14	.	.
COCCn1c(C)cc(C(=O)CSc2nc3ccccc3s2)c1C	-10	25	2	50*	29	9	-57	31
Cc1cc(C2=NNC(=NC3CCCCC3)SC2)c(C)n1-c1c(C)n(C)n(-c2ccccc2)c1=O	3	11	10	18	1	-5	.	.
COc1ccc(CNc2ncnc3sccc23)cc1	-10	8	34	49*	28	32	1	39*
O=S(=O)(Nc1cc(Sc2ncn[nH]2)c(O)c2ccccc12)c1ccccc1	-9	89*	89*	72*	84*	70*	2	12
CC(C)CNS(=O)(=O)c1ccc(CCC(=O)N2CCN(c3ccccc3)CC2)cc1	-3	22	8	14	5	15	.	.
NC(=O)c1ccc(NC(=O)c2ccc(COc3ccccc3Br)cc2)cc1	-2	-13	-31	-5	3	-29	.	.
Cc1ccc(NC(=O)c2cc(S(=O)(=O)N3CCCCC3)cs2)cc1	-3	7	19	48*	-7	37	2	19
Cc1nc2c(-c3ccccc3)cnn2c(N)c1-c1ccccc1	-8	72*	60	69*	67*	53*	9	72*
Fc1ccccc1CNC(=S)NC1CCCCC1	-3	-4	-23	-14	-11	-1	.	.
CC(C)(C)CN1C(N)=NC[C@@H]1c1ccccc1	-1	3	1	-6	-6	-22	.	.
SMILES	GalR3 antag	NCOA1 inh	LRH-1 inv ag	NR2F2 inh	SRC3 inh	SRC2 inh	Gal4-VP16 ctr	NR2F2 inh conf
COc1ccc(-c2nsc3c(N4CCCCC4C)ncnc23)cc1 (stereo not drawn)	-4	89*	86*	97*	89*	82*	88*	104*
Cc1ccc(CC(=O)Nc2ccncc2)cc1	-2	0	46	55*	4	17	-9	24
CCOC(=O)COc1ccc(C(C)c2ccc(NC(=O)OC(C)(C)C)cc2)cc1 (stereo not drawn)	.	.	.	-16	.	0	.	.
COc1ccc(S(=O)(=O)/N=C2\C=C(Nc3ccc(O)cc3)C(=O)c3ccccc32)cc1	-9	89*	93*	71*	88*	74*	83*	92*
COc1ccc2ccccc2c1C=Nn1c(-c2n[nH]c3c2CCC3)n[nH]c1=S	.	.	.	-3	.	-1	.	.
CN(C)c1ccc(/C=C/c2cc[n+](C)cc2)cc1	3	18	6	41*	31	0	-15	15
O=C(Nc1ccc(S(=O)(=O)N2CCOCC2)cc1)c1ccc(F)cc1	-5	5	-17	1	5	-14	.	.
Cc1ccc(CN2CCCCC(NC(=O)c3ccc(COc4ccccc4)cc3)C2=O)cc1 (stereo not drawn)	.	.	.	51*	.	18	-10	23
NS(=O)(=O)c1ccc(CNc2ncnc3sccc23)cc1	-5	-65	4	17	1	-3	.	.
CC1(Cc2ccc3ccccc3n2)C(=O)Nc2ccc(OC(F)(F)F)cc21 (stereo not drawn)	-5	-1	16	90*	-1	14	0	10
Cc1ccc(NC(=O)C2CCN(S(=O)(=O)c3ccc4c(c3)CC(C)N4C(=O)C3CCC3)CC2)nc1 (stereo not drawn)	0	23	18	45*	-5	-20	-1	27
COc1cc(NC(=O)c2cccs2)c(C(=O)OCC(=O)c2cc(C)n(-c3ccc(F)cc3)c2C)cc1OC	1	-2	-14	20	44	13	.	.
COc1cccc(-c2nnc3n2N=C(C(C)(C)C)CS3)c1	-6	67*	46	45*	66*	73*	27*	41*
COc1ccc(-c2cc(N)n(S(=O)(=O)c3ccc(F)cc3)n2)cc1OC	4	20	17	46*	5	28	6	31

Screening results deposited in PubChem BioAssay by The Scripps Research Institute Molecular Screening Center.
